# Shiga inhibitor = blocks Shiga toxin action in Vero cells. inhibition, % at 38.7 µM. Vero cells, Shiga toxin protein synthesis inhibition reporter. 9.2% of 290,000 active; in the data active = inhibition mostly above about 28%, no sharp cut-off; inactive = mostly below about 43%; also: 0% is about no effect
# Pf growth 96h = inhibits malaria parasite growth, 96 h; P. falciparum luciferase reporter growth, 96 h; Potency, µM (highest dose often 28.7 µM), for the others: at the highest dose activity change, negative = inhibition, usual class: inhibitors; 6.9% of 320,000 active; AID 504834; also: potency is read from the fitted curve at half-maximal effect; % is scaled to controls: 0 for no effect and ±100 for the full control effect
#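 Two-generation exposure (96 h) targets delayed-death phenotype. Reporter parasites carrying integrated firefly luciferase, in red cells at 2% hematocrit and 0.05% parasitemia final, kept at 37 C, 5% CO2; luminescence loss indicates inhibition.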
# Giardia FBPA inh = inhibitors of Giardia lamblia fructose-1,6-bisphosphate aldolase; A8B2U2; Potency, µM (doses to about 59.6 µM), for the others: top-dose activity, negative = inhibition, hits mostly inhibitors; 0.71% of 290,000 active; purified Giardia FBPA; also: potency is read from the fitted curve at half-maximal effect; % is scaled to controls: 0 for no effect and ±100 for the full control effect; nearly all actives have a fitted effect of over 55% in size
# Target sequence (A8B2U2 whole entry, looked up): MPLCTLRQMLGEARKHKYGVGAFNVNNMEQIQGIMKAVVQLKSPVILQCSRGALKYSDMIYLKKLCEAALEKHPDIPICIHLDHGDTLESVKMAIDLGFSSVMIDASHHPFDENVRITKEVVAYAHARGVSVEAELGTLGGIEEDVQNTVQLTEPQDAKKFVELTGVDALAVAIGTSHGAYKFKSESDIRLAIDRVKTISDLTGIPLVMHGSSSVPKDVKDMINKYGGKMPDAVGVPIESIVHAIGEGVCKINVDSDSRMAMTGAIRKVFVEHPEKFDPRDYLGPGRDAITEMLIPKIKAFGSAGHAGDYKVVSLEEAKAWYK
#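 40 nM FBPA preincubated 10 min at RT with compound (up to 57.5 uM final), then substrate plus GAPDH/TPI/NAD/arsenate coupling and diaphorase/resazurin added. Fluorescence read after 20 min at RT, 525/598 nm.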
# Pf growth 48h = inhibits P. falciparum growth in the first generation, 48 h; P. falciparum luciferase growth in erythrocytes, 48 h; Potency, µM (doses to about 28.7 µM), for inactives: top-dose activity change, negative = inhibition, most hits filed as inhibitors; 5.9% of 310,000 active; also: potency is read from the fitted curve at half-maximal effect; % is scaled to controls: 0 for no effect and ±100 for the full control effect
#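 First compound was added to culture medium, then infected red cells at 0.1% parasitemia and 2% hematocrit (final). After incubation at 37 C under 5% CO2, luciferase detection reagent was dispensed and light output recorded.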
# Cycloheximide cs = counter-screen for Shiga toxin inhibitors: cycloheximide protein synthesis inhibition. cell reporter, cycloheximide protein synthesis inhibition counterscreen. max response, %. 12% of 300,000 active. AID 2314; in the data active = max response mostly above about 13%, no sharp cut-off; inactive = mostly below about 14%; also: read at 38.3 µM for the half of the compounds with a filed dose; 0% is about no effect
# NS1 function inh = inhibitors of influenza NS1 protein function. Potency, µM (series often up to 46.1 µM), for the others: at the top dose activity, positive = more growth. 0.4% of 270,000 active. AID 2326; calls by dose curve; also: potency is read from the fitted curve at half-maximal effect; actives are rising curves; nearly all actives have a fitted effect of over 50% in size
#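 In this qHTS, NS1 from influenza A is expressed in budding yeast, where it slows growth. Cells are switched from glucose to 2% galactose medium (pH 6.0, -URA), treated with compound, and growth recovery is read at OD600.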
# Numbers without * were called inactive; ? = inconclusive; / = no result shown; [ ] = remark or other dose. Only some compounds are listed: those with a hit (about 21% of all), similar ones and a draw of the others. Unless noted, calls follow the shape of the dose curve; as a rule, active = well fitted curve in the direction sought with a large enough effect; inconclusive = small, poorly fitted or top-dose-only effect, or another doubt; inactive = no such curve, though single readings can be large; an effect the other way counts as inactive or inconclusive.
SMILES,Shiga inhibitor,Pf growth 96h,Giardia FBPA inh,Pf growth 48h,Cycloheximide cs,NS1 function inh
Cc1cc(NC(=O)c2ccco2)ncc1NC(=O)CCc1ccccc1,33,/,-17%,7%,28*,0%
O=C(O)c1ccccc1OCc1ccccc1Br,11,101%,7%,2%,3,/
COc1ccc(OC)c(NC(=O)c2cc3ccccc3o2)c1,93,-6%,-27%,43%,27*,-11%
Cc1cc(C(=O)Nc2ccc3c(c2)OCCO3)nn1C(C)(C)C,140*,78%,3%,169%,79*,0%
CC1CN(C(=O)CCC(=O)NC2CCCCC2)c2ccccc2S1 (centres undefined),9,57%,-5%,8%,-1,-27%
O=P(O)(O)OC[C@H]1O[C@](O)(COP(=O)(O)O)[C@@H](O)[C@@H]1O,/,15%,/,7%,/,/
COc1ccc(OC)c(Nc2ncnc3sc(-c4ccccc4)cc23)c1,0,0%,-2%,-1%,2,-4%
CS(=O)(=O)N(CC(=O)Nc1ccccc1C(=O)N1CCOCC1)c1ccccc1,8,26%,1%,0%,-4,1%
CCC(C(=O)Oc1c(C(C)C)cccc1C(C)C)c1ccccc1 (centres undefined),/,?,/,-14%,/,/
Cc1cccc(C(=O)Nc2cccnc2Cl)c1,16,?,-6%,56%,12*,4%
O=C(NC(=S)NN1CCCCC1c1cccnc1)c1ccc(Cl)cc1Cl (centres undefined),3,?,?,?,1,-7%
CC(C)(C)OC(=O)N1CCC(c2c(C(=O)O)cnn2-c2ccccc2)CC1,-4,?,-6%,-14%,-1,5%
CCNC(=O)c1ccc(C23CC4CC(CC(C4)C2)C3)o1,30,13%,0%,?,0,2%
Cc1cc(C)n2cc(-c3ccc(Cl)cc3)c(C(=O)O)c2n1,51*,141%,?,93%,22*,-6%
Clc1ccc(OCCn2ccnc2)c2ccccc12,-12,/,12%,?,-3,-112%
CCC(C)NC(=O)c1cn(CC)c2cc(N3CCN(C)CC3)c(F)cc2c1=O (centres undefined),-7,-22%,3%,?,-1,-2%
COc1ccc(-c2nc(CN3CCC(c4ccccc4)CC3)c(C)o2)cc1OC,10,13µM*,1%,12µM*,-1,3%
O=C(Nc1cnccn1)c1ccc(Cl)cc1,58*,56%,0%,/,5,-2%
Cc1cc(CNC(=O)[C@H](C)[C@H]2C[C@]2(C)[C@H](NC(=O)OCc2ccccc2)c2ccccc2)nn1C,/,/,7%,/,/,/
COc1ccc(CN2CCC(n3nccc3NC(=O)C3CC3)CC2)c(Cl)c1OC,-2,15%,/,111%,-4,-14%
CC(/C=C(\C)Nc1ccccc1)=Nc1ccccc1,23,45%,-5%,116%,26*,1%
Cn1c(=O)c(=O)n(C)c2cc(S(=O)(=O)CCC(=O)Nc3cccc(C(F)(F)F)c3)ccc21,-1,10µM*,-8%,10%,22,20%
Cc1ccc2c(c1)-c1c(ssc1=S)C(C)(C)N2C(=O)CSC1=NCCS1,10,?,-7%,?,1,29%
CCCCn1c(/N=C/c2c[nH]c3ccccc23)nc2ccccc21,8,31%,/,?,6,-17%
C/C(=N\Nc1cc(N2CCOCC2)ncn1)c1ccc(O)cc1,/,?,23%,24%,15,16%
Cn1c(=O)c([N+](=O)[O-])c(NCc2ccccc2)c2ccccc21,2,8.3µM*,-1%,0%,-1,5%
CCOC(=O)c1cc(C)sc1NC(=O)CSc1nccn1C,111*,20%,/,-3%,50*,-20%
COc1ccc(C(=O)NNS(=O)(=O)c2ccccc2)cc1,55,?,3%,15%,17*,15%
CC(C)(C)C(=O)Nc1nnc(SCc2cccc(F)c2)s1,91*,154%,-6%,235%,53*,/
Cc1cc(-n2c(C)cc(C(=O)CN3C(=O)NC4(CCCCCC4)C3=O)c2C)no1,0,-15%,-8%,12µM*,-2,1%
